Several values for one entry are separate records, joined by “and”; a condition that tells them apart may be missing. Identical values can stand only once. Inconclusive results are not listed. A number with no mark means an inactive call. Activity calls are given as the source filed them. Calls follow the shape of the dose curve; as a rule, active = well fitted inhibition curve with a large enough effect in the main read-out, with a control signal flat; inconclusive = small, poorly fitted or top-dose-only effect, or a change in a side signal; inactive = flat fitted curve, though single readings scatter.
molecular target: Neuropeptide S receptor (Homo sapiens) (UniProt Q6W5P4); experiment: Confirmation Concentration-Response Assay for Antagonists of the Neuropeptide S Receptor: cAMP Signal Transduction; conditions: CHO-NPSR cells, cAMP TR-FRET, antagonist mode; series mostly up to 22.3 µM; activity change, negative = inhibition: at the top concentration;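 as to activity change, negative = inhibition: 0% = DMSO with NPS and full inhibition = wells lacking NPS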
How it was run: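 LANCE TR-FRET cAMP read-out: 665/620 nm emission ratio, with the 620 nm donor channel also reported, after 2 h RT detection. Stably transfected CHO-NPSR cells got compound titrations and 100 nM NPS in stimulation reagent for 60 min at 37C. IC50 came from Hill fits.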
Potency is read from the fitted curve at half-maximal effect.

Chain of Neuropeptide S receptor (Homo sapiens) (Q6W5P4 whole entry, looked up): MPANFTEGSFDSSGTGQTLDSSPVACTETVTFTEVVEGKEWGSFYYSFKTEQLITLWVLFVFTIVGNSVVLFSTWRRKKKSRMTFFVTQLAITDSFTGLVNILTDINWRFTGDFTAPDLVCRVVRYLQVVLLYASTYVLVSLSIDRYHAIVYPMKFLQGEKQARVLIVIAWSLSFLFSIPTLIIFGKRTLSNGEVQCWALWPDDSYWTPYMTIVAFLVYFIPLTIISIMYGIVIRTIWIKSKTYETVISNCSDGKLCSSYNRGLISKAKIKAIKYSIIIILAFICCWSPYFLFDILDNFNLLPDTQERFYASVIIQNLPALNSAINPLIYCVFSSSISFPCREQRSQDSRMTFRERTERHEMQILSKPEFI

Compound	activity change, negative = inhibition [%]	Potency
O=[N+]([O-])c1cc2c(cc1/C=N/n1c(-c3ccccc3)n[nH]c1=S)OCO2	-1.53	–
CN(C)S(=O)(=O)Nc1ccccc1C(N)=O	-5.22	–
NC(=O)OCC(COC(N)=O)c1ccccc1	-6.16	–
N=c1c2c(ncn1-c1ccccc1)Oc1ccc3ccccc3c1C2c1ccc2c(c1)CCO2 (stereo not drawn)	–	1.12 µM (active)
CCOC(=O)c1cnc(-n2nc(C)cc2C)nc1Nc1ccc(C)cc1	-5.24	–
CC1CCCCN1S(=O)(=O)c1ccc(C(=O)Nc2sccc2C(N)=O)cc1 (stereo not drawn)	–	12.6 µM (active) and 14.1 µM (active)
CN(C)c1ccc(N2CN=C3SCC(=O)N3C2)cc1	20.4	–
Cc1oc2c(c1C(=O)NCc1cccnc1)C(=O)c1ccccc1C2=O	-5.45	–
Cc1cc(N/N=C/c2ccccc2[N+](=O)[O-])nc(-n2nc(C)cc2C)n1	-5.67	–
COc1ccc(O)c(/C=N/Nc2nc(Nc3ccccc3)nc(-n3nc(C)cc3C)n2)c1	-1.82	–
C/C(=N\NC(=S)NC1CCCCC1)c1c(F)cccc1F	-12	–
O=C(CSc1n[nH]c(-c2cccnc2)n1)Nc1ccnc2ccccc12	-2.52	–
CC(C)Cc1nc(N2CCN(C(=O)c3ccccc3)CC2)c(C#N)c2c1CCC2	-10.7	–
O=C(c1ccccc1-c1nc2ccccc2[nH]1)N1CCCCC1	-21.1	–
CC1(C)O[C@@H]2C[C@H]3[C@@H]4C[C@H](F)C5=CC(=O)CC[C@]5(C)[C@H]4[C@@H](O)C[C@]3(C)[C@]2(C(=O)CO)O1	-6.23	–
COc1ccc(/C=C2\CCCC3C2=NN(C(=O)c2ccco2)C3c2ccc(OC)c(OC)c2)cc1OC (stereo not drawn)	–	inactive
O=C(/C(=C/c1ccc(Cl)cc1)c1nc2ccccc2[nH]1)c1cccs1	–	8.91 µM (active)
COc1ccc(N2C3=C(CC4=C2CC(C)(C)CC4=O)C(=O)CC(C)(C)C3)cc1	-0.478	–
CCC(=O)O[C@]1(C(=O)CCl)[C@@H](C)C[C@H]2[C@@H]3CCC4=CC(=O)C=C[C@]4(C)[C@@]3(F)[C@@H](O)C[C@@]21C	–	11.2 µM (active)

Compound	activity change, negative = inhibition [%]	Potency
COc1cccc(C2c3c(ncn(CCN4CCOCC4)c3=N)Oc3ccc4ccccc4c32)c1 (stereo not drawn)	–	2.51 µM (active) and 10 µM (active)
N=c1c2c(ccn1-c1ccccc1)Oc1ccc3ccccc3c1C2c1ccccc1 (stereo not drawn)	–	2.51 µM (active)
CCC(c1nnnn1C1CCCC1)N1CCN(c2ccccc2)CC1 (stereo not drawn)	-5.45	–
O=C(O)CCCCCNc1nc(=S)[nH]c2ccccc12	-0.723	–
N#Cc1c(-c2ccccc2)c(-c2ccccc2)nn(CC(=O)NNC(=O)Nc2ccc(Cl)c(Cl)c2)c1=O	-5.78	–
Brc1ccc(CSc2ncn[nH]2)cc1	-6.38	–
N[C@@H](Cc1cc(I)c(Oc2ccc(O)c(I)c2)c(I)c1)C(=O)O	1.71	–
COC(=O)c1ccc(C(=O)OC)c(NC(=O)CSc2cccc[n+]2[O-])c1	-6.2	–
CS(=O)(=O)c1nc(-c2ccccc2)cc(C(F)(F)F)n1	–	7.94 µM (active)
CC(=O)n1nc2nc(C)cc(C)c2c1N	8.9	–
Cc1cc(C)n(-c2nc(Nc3ccccc3C(F)(F)F)nc(-n3nc(C)cc3C)n2)n1	–	11.2 µM (active)
O=C(Nc1ncnc2c1C(c1ccccc1)c1c(ccc3ccccc13)O2)c1ccccc1 (stereo not drawn)	–	6.31 µM (active)
Cc1ccc(-c2ccc(/C=C3\C(=O)ON=C3c3ccccc3)o2)c([N+](=O)[O-])c1	–	2.82 µM (active)
O=C(O)C1CCN(c2nc(-c3ccccc3)nc3c2oc2ccccc23)CC1	-13.7	–
CN(Cc1cc(=O)[nH]c2ccccc12)C(=O)c1ccccc1	-1.96	–
Cc1ccc2nc3ccc(N4CCCCCCC4)nn3c(=O)c2c1	-5.95	–
CCc1ccc2oc(-c3cc(N)cc(C)c3O)nc2c1	14.2	–
c1ccc(-c2ccc(-c3nc(-c4cccnc4)no3)cc2)cc1	-15.5	–
CN(C)c1ccc(N=Cc2ccco2)cc1	-23	–

Reference: PubChem BioAssay AID1491 (National Center for Advancing Translational Sciences (NCATS), 2009)
